PubChem BioAssay AID624267 (The Scripps Research Institute Molecular Screening Center, 2012)
The whole screen tested about 360,000 compounds, of which about 1,400 (0.39%) were called active. The list comes from a sample in which actives are over-represented; it also holds similar structures and randomly drawn compounds. Values without a mark were called inactive. Cut-off read from the data, not from the text of the source: active = inhibition above about 21%; inactive = the rest.

Biological target: Receptor-interacting serine/threonine-protein kinase 2 (Homo sapiens) (UniProt O43353)
Sequence (O43353 whole entry, looked up): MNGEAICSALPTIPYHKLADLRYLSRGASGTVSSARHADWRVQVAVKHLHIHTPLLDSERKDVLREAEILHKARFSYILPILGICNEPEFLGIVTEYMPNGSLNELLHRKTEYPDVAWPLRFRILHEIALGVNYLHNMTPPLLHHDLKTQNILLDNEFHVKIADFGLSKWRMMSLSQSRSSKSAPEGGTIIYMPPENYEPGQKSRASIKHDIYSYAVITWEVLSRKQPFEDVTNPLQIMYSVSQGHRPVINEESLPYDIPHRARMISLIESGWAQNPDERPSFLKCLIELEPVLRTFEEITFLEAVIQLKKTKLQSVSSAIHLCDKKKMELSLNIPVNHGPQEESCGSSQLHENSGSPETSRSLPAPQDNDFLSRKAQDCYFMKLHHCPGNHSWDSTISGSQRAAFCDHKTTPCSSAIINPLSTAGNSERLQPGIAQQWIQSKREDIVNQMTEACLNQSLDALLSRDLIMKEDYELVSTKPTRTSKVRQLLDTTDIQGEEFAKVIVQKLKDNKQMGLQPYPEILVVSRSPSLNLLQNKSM
Assay: inhibitors of RIPK2 association with NOD2 – fluorescence, CHO cells, BLA complementation, primary screen (AID 624267);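 note: 0% = vehicle only and 100% = reference blocker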
Conditions: CHO BLA complementation NOD2-RIPK2, CCF4 ratio; at 4.98 µM; active compounds read high

In order of falling inhibition:
1. COc1cccc(CC(=O)OCC(=O)NCc2ccc3c(c2)OCO3)c1  9.81%
2. O=C(OCc1nnc(-c2ccccc2)o1)c1ccc2c(c1)C(=O)N(CCc1ccccc1)C2=O  9.8%
3. COC(=O)[C@]1(C)CCC[C@@]2(C)C3CC[C@]4(OC(C)=O)C[C@@]3(CCC21)CC4=NO (some centres undefined)  6.55%
4. CCc1nc2ccc(C(=O)NCc3ccc(OC)cc3)cn2c1N(CC)Cc1cccc(Br)c1  6.44%
5. O=C(CNc1ccccc1N1CCCC1=O)Nc1cc(Cl)ccc1-n1cncn1  4.89%
6. CC1(C)NC(=O)N(CC(=O)Nc2ccc(-c3ccccc3)cc2)C1=O  4.81%
7. CCc1nn(CCCC(=O)Nc2ccc(C)cc2C)c(=O)c2cc3occc3n12  4.65%
8. Cc1ccc(S(=O)(=O)N2CCN=C2SCc2c(F)cccc2Cl)cc1  4.62%
9. CCOC(=O)c1c(NC(=O)C2CCN(S(=O)(=O)c3ccc(Cl)cc3)CC2)sc2c1CCCC2  4.57%
10. COc1cc2c(cc1OC)C1C(=O)c3cc(OS(C)(=O)=O)c(OC)cc3C1N(C)C2=O (centres undefined)  3.51%
11. CS(=O)(=O)N(CC(=O)N1CCCC1)Cc1ccccc1  3.45%
12. CN(CC(=O)Nc1ccc(F)cc1)CC(=O)N1CCCCC1  3.04%
13. NC(CSC12CC3CC(CC(C3)C1)C2)C(=O)O (centres undefined)  2.91%
14. CN1CCN(S(=O)(=O)c2cccc(C(=O)N3CCc4ccccc43)c2)CC1  2.86%
15. O=C(CSc1ncn[nH]1)Nc1nc2c(F)c(F)c(F)cc2s1  2.77%
16. CC(C)(C)C1CCC(C(=O)NCC(c2cccs2)N2CCOCC2)CC1 (centres undefined)  2.5%
17. NC(=O)COc1ccccc1C(=O)NC12CC3CC(CC(C3)C1)C2  2.45%
18. COc1ccc(NC(=O)COC(=O)c2n[nH]c3ccccc23)c(OC)c1  2.43%
19. O=C(COc1ccccc1Cl)Nc1ccc(C(=O)c2ccc(C(=O)O)cc2)cc1  2.32%
20. CCSc1ccccc1C(=O)Nc1ccc2c(c1)OCO2  1.86%
21. COc1ccc(C(C(=O)NC(C)(C)C)N(C(=O)Cn2nnc3ccccc32)c2ccc(C(C)=O)cc2)cc1O (centres undefined)  1.81%
22. CC(C)(C)n1nc2c(c1NC(=O)c1ccc(S(=O)(=O)N3CCCC3)cc1)CS(=O)C2 (centres undefined)  1.52%
23. O=C(Oc1ccccc1Cl)c1ccc(N2CCOCC2)c([N+](=O)[O-])c1  1.05%
24. O=C(CSc1ncn[nH]1)Nc1nsc(-c2ccccc2)n1  1.03%
25. COc1ccc(C(CNC(=O)COc2ccc([N+](=O)[O-])cc2)N2CCCCC2)cc1 (centres undefined)  0.77%
26. COc1ccccc1C(=O)NC(CCSC)C(=O)N1CCN(C/C=C/c2ccccc2)CC1 (centres undefined)  0.75%
27. COc1cc(C=NC2CCCCC2)ccc1O  0.2%
28. C=CCn1cc(-c2cccc(C(F)(F)F)c2)cc(C#N)c1=O  0.01%
29. O=[N+]([O-])c1ccc(C(S(=O)(=O)Cc2ccccc2)S(=O)(=O)Cc2ccccc2)cc1  -0.41%
30. COc1ccccc1C(=O)NCCC(=O)NC1=NCCS1  -0.45%
31. CSc1ccccc1NC(=O)c1cnc2sc(C)cn2c1=O  -0.62%
32. O=C(NN1C(=O)C2C3C=CC(O3)C2C1=O)c1ccncc1 (centres undefined)  -1.04%
33. O=C(O)CC(Cc1ccccc1)C(=O)Nc1ccc([N+](=O)[O-])cc1 (centres undefined)  -1.04%
34. O=[N+]([O-])c1ccc(Oc2ccc(F)cc2Br)c2ccncc12  -1.06%
35. O=S(=O)(c1ccc2c(c1)OCCO2)N1CCc2ccccc21  -1.2%
36. CCN(C(=O)Cc1nc(N)n[nH]1)C1(C(=O)Nc2ccccc2)CCCCC1  -2.08%
37. Cc1ccccc1CS(=O)(=O)CC1(O)CCN(C(=O)c2cccc(C(F)(F)F)c2)CC1  -2.24%
38. Cc1csc(NC(=O)C2CCCN2C(=O)OCC(C)C)n1 (centres undefined)  -2.47%
39. CCCCN(CCCC)CCCNC(=O)CN1C(=O)COc2ccc(S(=O)(=O)N3CCC(C)CC3)cc21  -2.68%
40. COCCCNC(=S)N1CCCC(c2nc3cc(C)c(C)cc3[nH]2)C1 (centres undefined)  -3.68%
41. CC(=O)N1c2ccccc2N(Cc2ccc([N+](=O)[O-])cc2)C(=O)C1(C)C  -3.82%
42. COCCCN(C(=S)Nc1c(C)cc(C)cc1C)C(C)c1ccncc1 (centres undefined)  -3.93%
43. Cc1ccc(C(=O)N/N=C/c2sc(=O)n(Cc3cccc(C(=O)O)c3)c2Cl)cc1  -4.49%
44. CC(C)CNC(=S)NNC(=O)c1nn(C)cc1Cl  -4.5%
45. O=[N+]([O-])c1ccc(N2CCN(c3ccc(O)cc3)CC2)c(Cl)c1  -4.55%
46. CC(C)CC(CO)N1CCN(C(=O)c2ccc(Cl)cc2Cl)CCC1=O (centres undefined)  -4.88%
47. CC(C)(C)c1ccc(CCC2OCC(CN3CCOCC3)O2)cc1 (centres undefined)  -4.96%
48. Cc1ccc(C)c(NS(=O)(=O)c2c(C)[nH]c(C)c2C(=O)N2CCCCC2)c1  -5.02%
49. O=C(Cn1nc(C(=O)O)c2ccccc2c1=O)Nc1ccc(F)cc1  -5.34%
50. CCOc1ccc2c(=O)c(-c3ccc4c(c3)OCCCO4)c(C)oc2c1  -5.36%
51. Cc1nn(C)c(C)c1C(C)NC(=O)c1ccc(OC2CCN(Cc3ccccn3)CC2)cc1 (centres undefined)  -7.27%
52. CN(C)CCCNC(=S)N1CCC(c2nc3ccccc3[nH]2)CC1  -7.82%
53. Cc1cc(NC(=O)CN2CCC(O)(c3cccc(F)c3)CC2)no1  -7.88%
54. COc1ccc(-c2nc3n(c2Br)CCC3)cc1  -7.99%
55. O=C(Nc1ccccc1)C1CC(=O)n2c(nc3ccccc32)N1 (centres undefined)  -8.18%
56. N#Cc1cc([N+](=O)[O-])ccc1NC(=O)COC(=O)c1cnccn1  -8.54%
57. Cc1cc(C)n(CC(O)COc2ccc(C(C)(C)C)cc2)n1 (centres undefined)  -8.7%
58. O=C(NCCC1=CCCCC1)c1ccc(Cl)c([N+](=O)[O-])c1  -8.9%
59. O=C(CN1CCc2cc3c(cc2C1)OCCCO3)Nc1ccccc1  -9.22%
60. CC(=O)N1CCN(S(=O)(=O)c2cccc(C(=O)NC3CCC(C)CC3)c2)CC1 (centres undefined)  -9.28%
61. N#CCCN(C(=O)COC(=O)c1ccc(S(=O)(=O)N2CCCCCC2)cc1)c1ccccc1  -9.9%
62. O=C(NC(=S)NC1CCSC1=O)c1ccccc1F (centres undefined)  -9.93%
63. CC(C)N(Cc1nnc(-c2ccccc2Br)o1)C(=O)c1cc(Cl)nc2ccccc12  -10.3%
64. Cc1cccc(OC(C)C(=O)N2CCc3ccccc3C2)c1 (centres undefined)  -10.7%
65. O=[N+]([O-])c1ccc(CN2CC(N3CC=CC3)CS2(=O)=O)cc1 (centres undefined)  -11%
66. OC(CN=c1sc2ccccc2n1CC(O)COc1ccccc1)COc1ccccc1 (centres undefined)  -11.1%
67. COc1cc2[nH]c(O)c(C=O)c2cc1OC  -11.7%
68. COc1ccccc1Oc1ccc(N2CC(C(=O)OCC(=O)c3ccc(F)cc3)CC2=O)cc1 (centres undefined)  -13.1%
69. COCCCNC(=O)Cn1c(=O)n(Cc2ccccc2Cl)c(=O)c2cc(OC)c(OC)cc21  -13.8%
70. CC(=O)Oc1cccc(N2C(=O)CC(Nc3ccc(N4CCOCC4)cc3)C2=O)c1 (centres undefined)  -13.9%
71. Cc1ccc(S(=O)(=O)Nc2ccc3c(c2)C(=O)N([C@H](C)CO)C[C@@H](C)[C@@H](CN(C)C(=O)Nc2cccc4ccccc24)O3)cc1  -59.7%

For `O=C1C(Cl)=C(Oc2ccccc2)C(=O)c2ccccc21`, the inhibition was 71.7% (active).
`Nc1c(C(=O)c2cccs2)sc2nsc(SCCN3CCCCC3)c12` was tested, and the inhibition was 37.8% (active).
With `O=C(/C=C/c1ccc(Cl)c([N+](=O)[O-])c1)c1ccc(O)cc1` the inhibition was 28.9% (active).
For `O=C(CSc1ncn[nH]1)Nc1nc(-c2cccc([N+](=O)[O-])c2)cs1`, the inhibition was 21.5% (active).
For `Oc1ccc2ccc3cccc[n+]3c2c1`, the inhibition was 23.5% (active).
In the case of `O=C1C=C(c2ccc(Cl)cc2)C(=O)N1Nc1ccccc1`, the inhibition is reported as 34.1% (active).
With `CCN(CC)CCCC(C)n1c2nc(=O)[nH]c(=O)c-2nc2cc(Cl)ccc21` (centres undefined) the inhibition was 31.2% (active).
For `COc1cc(/C=C(\C#N)c2nc3c(s2)CC(C)CC3)ccc1O` (centres undefined), the inhibition was 23.2% (active).
In the case of `Cc1ccc(NC(=O)Cn2sc3ccccc3c2=O)cc1`, the inhibition is reported as 22.1% (active).
In the case of `O=C1/C(=C\c2ccc([N+](=O)[O-])cc2)CS(=O)(=O)C/C1=C/c1ccc([N+](=O)[O-])cc1`, the inhibition is reported as 44.6% (active).
In the case of `COc1ccc(C(C[N+](=O)[O-])n2nc(C)cc2C)cc1` (centres undefined), the inhibition is reported as 26.6% (active).
For `Nc1cccc2c1C(=O)N(Cc1nnc(-c3ccccc3Br)o1)C2=O`, the inhibition was 27.5% (active).
For `CC1CC(C)CN(S(=O)(=O)c2cccc(C(=O)N3C(=O)c4cccc(N)c4C3=O)c2)C1` (centres undefined), the inhibition was 30.1% (active).
With `O=C1CC(C(F)(F)C(F)(F)C(F)(F)C(F)(F)F)=Nc2ccccc2N1` the inhibition was 24.9% (active).
For `CC[C@H]1CN2CCc3cc(OC)c(OC)cc3[C@@H]2C[C@@H]1C[C@H]1NCCc2cc(OC)c(OC)cc21`, the inhibition was 23.9% (active).
In the case of `O=C1NC(=O)C2C1C(c1ccc([N+](=O)[O-])cc1)=NN2Cc1ccccc1` (centres undefined), the inhibition is reported as 43.2% (active).
With `COc1ccc(OC)c(N=Cc2c(O)[nH]c3ccccc23)c1` the inhibition was 68.3% (active).
For `O=C(CCN1CCc2ccccc2C(O)(c2ccccc2)C1)c1ccc2c(c1)OCCO2` (centres undefined), the inhibition was 26.2% (active).
